Results reported in PubChem BioAssay (Tox21).
Values joined by “and” are separate entries in the source; they are usually repeats but may differ in a detail not shown here. Equal values may be shown once. Results filed as inconclusive are left out. Where a call stands in place of a potency, no number is given. Some compounds were tested as several samples or in several runs, with calls that do not always agree. Active and inactive are the calls of the source. Calls follow the shape of the dose curve; as a rule, active = well fitted cell-killing curve with a large enough effect in the repeat runs; inconclusive = weak or mixed curves, or effect the other way; inactive = flat fitted curve, though single readings scatter.

Test: qHTS assay to identify small molecule agonists of the estrogen receptor beta (ER-beta) signaling pathway - cell viability counter screen (AID 1259380); also: nearly all actives have a fitted effect of over 30% in size
Conditions: ER-beta-bla HEK293T viability, CellTiter-Glo luminescence, 16 h; series mostly up to 92.4 µM; activity change, negative = cytotoxicity: at the top concentration
Description: National Center for Advancing Translational Sciences [NCATS]
NIH Chemical Genomics Center [NCGC]
U.S. Environmental Protection Agency [EPA]
National Institutes of Environmental Health Sciences [NIEHS]
National Toxicology Program [NTP]
U.S. Food and Drug Administration [FDA]
Estrogen receptor (ER), a nuclear hormone receptor, plays an important role in development, metabolic homeostasis and reproduction. Two subtypes of ER, ER-alpha and ER-beta, have similar expression patterns with some uniqueness in both types. Endocrine disrupting chemicals (EDCs) and their interactions with steroid hormone receptors like ER causes disruption of normal endocrine function. To identify the compounds that activate ER signaling, an ER beta-UAS-bla GripTite cell line (Life Technologies, Madison, WI, USA) containing a beta-lactamase reporter gene under the control of an UAS response element was used to screen Tox21 10K compound library. The cytotoxicity of the Tox21 compound library against the ER-beta-bla cell line was tested in parallel by measuring the cell viability using CellTiter-Glo assay in the same wells.
Tox21 Assay Protocol Summary:
ER-beta-UAS-bla HEK293T cells were dispensed at 2,000 cells/5 uL of assay medium containing 2% charcoal stripped FBS per well into black wall/clear-bottom 1536-well plates using a Multidrop Combi (ThermoFisher Scientific, Waltham, MA) dispenser. After the assay plates were incubated at a 37C and 5% CO2 for 6 hr, 23 nL of compounds dissolved in DMSO, positive controls or DMSO only was transferred to the assay plate by a Pintool station (Kalypsys, San Diego, CA). The plates were incubated at 37C and 5% CO2 for 16 hr. Then 1 uL of LiveBLAzerTM B/G FRET substrate was added using a BioRAPTR FRD (Flying Reagent Dispenser, Aurora Discovery, San Diego, CA) and then the plates were incubated at room temperature for 2 hours, and fluorescence intensity was measured by an Envision plate reader (PerkinElmer, Shelton, CT). For cell viability readout that measures cytotoxicity, 4 uL/well of CellTiter-Glo reagent was added into the assay plates using a FRD. After 30 min incubation at room temperature, the luminescence intensity in the plates was measured using a ViewLux (PerkinElmer) plate reader.
Potency is read from the fitted curve at half-maximal effect.

SMILES	Potency	activity change, negative = cytotoxicity
O=C1O[C@H](CO)[C@@H](O)[C@H](O)[C@H]1O	inactive	–
OC1CCCC1	inactive	–
CCCCCCCCC	inactive	–
CCC(C)C=O (stereo not given)	inactive	–
C=C1C2CCC(C2)C1(C)C (stereo not given)	inactive	–
CC[Si](OC(C)=O)(OC(C)=O)OC(C)=O	inactive	–
CCCCCCCCCCCCN	inactive and 30.6 µM (active)	–
CC1=C(/C=C/C(C)=C/C=C/C(C)=C/CO)C(C)(C)CCC1	–	-12.2% (inactive)
C=C(C#N)C(=O)OCC	inactive	–
C[C@@H]1O[C@@H](OC[C@H]2O[C@@H](Oc3c(-c4ccc(O)c(O)c4)oc4cc(O)cc(O)c4c3=O)[C@H](O)[C@@H](O)[C@@H]2O)[C@H](O)[C@H](O)[C@H]1O	inactive	–
CNC[C@H](O)[C@@H](O)[C@H](O)[C@H](O)CO	inactive	–
CCOC(=O)[C@H](CCc1ccccc1)N[C@@H](C)C(=O)N1Cc2ccccc2C[C@H]1C(=O)O	inactive	–
CCCCC(CC)C(=O)OCCOCCOCCOC(=O)C(CC)CCCC (stereo not given)	inactive	–
CCCCOCCOCCOC(=O)CCCCC(=O)OCCOCCOCCCC	inactive	–
OC[C@@H](O)[C@@H](O)[C@H](O)[C@@H](O)CO	inactive	–
CCCCCCCCCCC=CC1CC(=O)OC1=O (stereo not given)	–	-15.5% (inactive)
CC1=C(CC(=O)O)c2cc(F)ccc2/C1=C\c1ccc(S(C)=O)cc1 (stereo not given)	inactive	–
Nc1cc(-c2ccncc2)c[nH]c1=O	–	-9.77% [at 42.5 µM] (inactive)
CC(=O)[C@@]1(O)CC[C@H]2[C@@H]3CCC4=CC(=O)CC[C@]4(C)[C@H]3CC[C@@]21C	–	-7.69% [at 42.5 µM] (inactive)
COCC(C)O (stereo not given)	inactive	–

SMILES	Potency	activity change, negative = cytotoxicity
O=[N+]([O-])c1cc(N(CCO)CCO)ccc1NCCO	inactive	–
Clc1cc(Cl)c(Cl)cc1Cl	inactive	–
CC(C)n1c(/C=C/[C@@H](O)C[C@@H](O)CC(=O)O)c(-c2ccc(F)cc2)c2ccccc21	13.7 µM (active) and 4.73 µM (active)	–
c1ccc2[nH]cnc2c1	inactive	–
ClC1=C(Cl)C(Cl)(Cl)C(Cl)=C1Cl	inactive	–
CCCCCCOC(C)=O	inactive and 30.6 µM (active)	–
O=Nc1ccc(O)cc1	inactive	–
CCc1ccccc1O	–	-5.6% (inactive)
CCCCC(CC)COC(=O)CCCCCCCC(=O)OCC(CC)CCCC (stereo not given)	15.4 µM (active)	–
COC(=O)c1ccc(C(=O)OC)cc1	6.19 µM (active) and inactive	–
O=S(=O)(O)CCS	inactive	–
CC1(C)O[C@@H]2C[C@H]3[C@@H]4C[C@H](F)C5=CC(=O)CC[C@]5(C)[C@H]4[C@@H](O)C[C@]3(C)[C@]2(C(=O)CO)O1	inactive	–
Cc1ccc(N)c(S(=O)(=O)O)c1	inactive	–
NCc1cccc(CN)c1	inactive	–
CCc1ccc(O)cc1	inactive	–
Cn1c([N+](=O)[O-])cnc1COC(N)=O	inactive	–
CC(C)(N=C=O)c1cccc(C(C)(C)N=C=O)c1	68 µM (active) and inactive	–
C=CC(=O)OCCCCCCCC(C)C	inactive	–
Cc1cc(O)c2c(c1)C(=O)c1cc(O)cc(O)c1C2=O	–	-11.6% [at 42.5 µM] (inactive)
CN(C)c1cccc(O)c1	inactive	–
